This assay concerns the target T1, Methionyl-tRNA synthetase, putative (Leishmania donovani (strain BPK282A1)) (UniProt E9BF75).
T1 sequence (whole entry): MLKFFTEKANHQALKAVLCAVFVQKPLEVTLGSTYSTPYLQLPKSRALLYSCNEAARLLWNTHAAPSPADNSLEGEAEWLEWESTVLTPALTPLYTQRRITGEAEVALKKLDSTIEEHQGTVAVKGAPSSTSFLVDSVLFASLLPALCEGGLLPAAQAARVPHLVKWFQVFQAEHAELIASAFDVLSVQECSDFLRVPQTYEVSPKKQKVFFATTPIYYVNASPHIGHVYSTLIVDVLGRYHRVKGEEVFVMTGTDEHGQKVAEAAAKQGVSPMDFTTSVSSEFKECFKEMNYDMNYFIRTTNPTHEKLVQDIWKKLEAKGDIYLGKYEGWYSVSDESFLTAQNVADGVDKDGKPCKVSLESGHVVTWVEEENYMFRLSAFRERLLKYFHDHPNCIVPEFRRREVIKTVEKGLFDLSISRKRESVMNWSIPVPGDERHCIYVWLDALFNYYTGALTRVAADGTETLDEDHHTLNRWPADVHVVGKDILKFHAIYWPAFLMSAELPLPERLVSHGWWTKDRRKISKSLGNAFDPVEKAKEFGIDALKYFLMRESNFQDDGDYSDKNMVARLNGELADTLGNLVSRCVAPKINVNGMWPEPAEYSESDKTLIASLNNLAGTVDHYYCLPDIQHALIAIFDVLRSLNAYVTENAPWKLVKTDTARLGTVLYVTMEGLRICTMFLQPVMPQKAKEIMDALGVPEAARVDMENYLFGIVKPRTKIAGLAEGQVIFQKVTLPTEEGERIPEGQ
Kind of assay: Leishmania donovani Methionine tRNA synthetase (LdMetRS):v7. Dose response assay. The assay is classed as functional. Also noted: conc 80 nM, time 150 minutes.

Molecules are shown by their SMILES.

In the case of `CN(CCO)c1nc(-c2cccs2)nc2sc3c(c12)CCCC3`, the PXC50 (MAX_EFFECT 31.46666667) is less than 4 and the PXC50 (MAX_EFFECT 36.50793651) was less than 4.
Turning to `CCc1nc(NCCCN(C)C)c2cc(CC)sc2n1`, the PXC50 by setting is: (MAX_EFFECT 9.547738693) less than 4; (MAX_EFFECT 12.53071253) less than 4.
Take `O=C1NCCCC12CCN(c1nc3c(c(C(F)(F)F)n1)CCCC3)C2` (stereo not drawn): the PXC50 was less than 4 (MAX_EFFECT 4.081632653) and less than 4 (MAX_EFFECT 6.313131313).
Regarding `OCc1ccncc1NCc1cnc(-c2ccccn2)s1`, the PXC50 was less than 4 (MAX_EFFECT 2.34741784) and less than 4 (MAX_EFFECT 7.222222222).
In the case of `O=C(O)C1CCCN1c1nc(C2CC2)cc(C(F)(F)F)n1` (stereo not drawn), the PXC50 is less than 4 (MAX_EFFECT 5.221932115) and less than 4 (MAX_EFFECT 7.049608355).
`CN(C(=O)c1ccc2ccc(N3CCN(S(C)(=O)=O)CC3)n2c1)C1CCCC1`: the PXC50 reads like this: (BOTTOM 0.289643944, HILLSLOPE 2.293493597, MAX_EFFECT 58.37320574, TOP 59.73308371) 5.01; (BOTTOM 8.176661161, HILLSLOPE 2.054643886, MAX_EFFECT 62.15722121, TOP 64.55497205) 4.82.
As for `FC(F)(F)c1nc(N2CCOCC2)nc2c1CCCCC2`, the PXC50 is, setting by setting: (MAX_EFFECT 7.808564232) less than 4; (MAX_EFFECT 8.396946565) less than 4.
In the case of `CCc1nc(NCc2ccccn2)c2cc(CC)sc2n1`, the PXC50 is less than 4 (MAX_EFFECT 4.176904177) and less than 4 (MAX_EFFECT 4.522613065).
On to `CC(=O)N1CCN(CC2OB(O)c3ccccc32)CC1` (stereo not drawn), for which the PXC50 (MAX_EFFECT 12.26415094) is less than 4 and the PXC50 (MAX_EFFECT 15.06849315) was less than 4.
`N[C@@H]1CCOc2c(Cl)cc(Cl)cc21`: the PXC50 was less than 2.7 (MAX_EFFECT 3.676470588) and less than 2.7 (MAX_EFFECT 16.70480549).
As to `Cn1ccnc1CN1CCC(F)(F)C2(CCN(c3cccnc3)C2)C1` (stereo not drawn), the PXC50 runs as follows: (MAX_EFFECT 9.719626168) less than 4; (MAX_EFFECT 11.33786848) less than 4.
On to `CNC(=O)CNc1nc(CN2CCCCC2)nc2sc3c(c12)CCC3`, for which the PXC50 (MAX_EFFECT 7.304785894) was less than 4 and the PXC50 (MAX_EFFECT 12.46819338) was less than 4.
As to `COCCNc1nc(-c2ccc(C)cc2)cc(C(F)(F)F)n1`, the PXC50 reads like this: (MAX_EFFECT 7.978723404) less than 4; (MAX_EFFECT 8.29015544) less than 4.
For the compound `CS(=O)(=O)N1CCN(c2ccc3ccc(C(=O)NCCN4CCS(=O)(=O)CC4)cn23)CC1`, the PXC50 (BOTTOM 1.003127248, HILLSLOPE 2.200420441, MAX_EFFECT 73.49177331, TOP 74.60069177) came to 4.88 and the PXC50 (BOTTOM 1.050104582, HILLSLOPE 2.645513549, MAX_EFFECT 70.81339713, TOP 67.22785398) was found to be 4.94.
Regarding `CCCC(=O)N1CCC(c2ncc3c(n2)CCNC3)CC1`, the PXC50 was less than 4 (MAX_EFFECT 6.802721088) and less than 4 (MAX_EFFECT 13.45794393).
Consider `CCc1cc2c(NC(C(=O)O)C(C)C)nc(-c3ccccc3)nc2s1` (stereo not drawn), for which the PXC50 by setting is: (MAX_EFFECT 27.80748663) less than 4; (MAX_EFFECT 31.69398907) less than 4.
Take `CCc1nc(NCCOC)c2c3c(sc2n1)CCC3`: the PXC50 is, setting by setting: (MAX_EFFECT 5.793450882) less than 4; (MAX_EFFECT 9.41475827) less than 4.
For `Cc1nc(NC(CC(C)C)C(=O)O)c2c3c(sc2n1)CCC3` (stereo not drawn), the PXC50 is less than 4 (MAX_EFFECT 14.004914) and less than 4 (MAX_EFFECT 14.57286432).
`COCCNc1nc(CSc2ccccc2)nc2sc(C)c(C)c12`: the PXC50 by setting is: (MAX_EFFECT 27.86885246) less than 4; (MAX_EFFECT 28.34224599) less than 4.
On to `Cn1cc(CN2CCC(F)(F)C3(CCN(c4ncccn4)C3)C2)cn1` (stereo not drawn), for which the PXC50 was less than 4 (MAX_EFFECT -0.938967136) and less than 4 (MAX_EFFECT -2.777777778).
`NC(=O)C1CN(c2nc(C3CC3)nc3sc4c(c23)CCCC4)CCO1` (stereo not drawn): the PXC50 reads like this: (MAX_EFFECT 5.699481865) less than 4; (MAX_EFFECT 7.446808511) less than 4.
As for `CC(C)C[C@H](N)CNc1cccnc1Oc1ccc(Cl)cc1`, the PXC50 (MAX_EFFECT 7.660455487) is less than 4 and the PXC50 (MAX_EFFECT 9.168443497) is less than 4.
For `Cc1nc(N2CCC3(CC2)OCCO3)c2c(-c3cccs3)csc2n1`, the PXC50 (MAX_EFFECT 10.43256997) was less than 4 and the PXC50 (MAX_EFFECT 13.35012594) was less than 4.
On to `Cc1cc(Br)sc1CNCCCNc1cc(=O)c2ccccc2[nH]1`, for which the PXC50 is 6.25 (BOTTOM 0.0, HILLSLOPE 1.706331743, MAX_EFFECT 106.0465116, TOP 103.2080248) and 6.14 (BOTTOM 0.0, HILLSLOPE 2.906661209, MAX_EFFECT 104.1958042, TOP 102.1210588).
Turning to `FC1(F)CCN(Cc2ccncc2)CC12CCN(c1cnccn1)C2` (stereo not drawn), the PXC50 was less than 4 (MAX_EFFECT 2.721088435) and less than 4 (MAX_EFFECT 15.70093458).
As to `Cn1ccnc1CN1CCC(F)(F)C2(CCN(c3cnccn3)C2)C1` (stereo not drawn), the PXC50 runs as follows: (MAX_EFFECT 2.816901408) less than 4; (MAX_EFFECT 9.074074074) less than 4.
Consider `COCCNc1ccc2ncc(-c3ccc4onc(N)c4c3)n2n1`, for which the PXC50 by setting is: (MAX_EFFECT 3.125) less than 4; (MAX_EFFECT 3.947368421) less than 4.
For `Cc1nc(NCCCS(N)(=O)=O)c2c3c(sc2n1)CCC3`, the PXC50 is, setting by setting: (MAX_EFFECT 5.319148936) less than 4; (MAX_EFFECT 8.29015544) less than 4.
`CN(C)C(=O)C1CCN(c2cncc(-n3cccn3)n2)CC1` showed a PXC50 (MAX_EFFECT 5.700712589) of less than 4 and a PXC50 (MAX_EFFECT 11.44366197) of less than 4.

For the origin of these results see ChEMBL document CHEMBL3988442, “University of Dundee, Small-Polar-MMV Screening Library” (2021).
